According to PubChem BioAssay AID1159580 (chemical genetic matrix, 2015):
Screen size: about 5,500 compounds; about 2,000 (36%) were called active. Not shown: some 18% with an inconclusive outcome. Cut-off read from the data, not from the text of the source: active = normalized growth mostly below about 0.91 (no sharp cut-off); inconclusive = no clear call, values can overlap the other calls; inactive = mostly above about 0.92. The list shows a part of the results.

Experiment: chemical genetic growth profiling, strain panel (AID 1159580);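 note: tested at 20 µM; growth read once vehicle control cultures reached saturation at 30 °C; 1 = growth at the plate median or of vehicle wells; lower values mean less growth of the strain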
Settings: S. cerevisiae deletion strains, growth OD

Measured: normalized growth

C=Cc1c(C)c2[n-]c1=Cc1[n-]c(c(CC)c1C)C=c1[n-]c3c(c1C)C(=O)C(C(=O)[O-])C=3c1[n-]c(c(C)c1CCC(=O)[O-])C=2.[Cu] (configuration not stated)
active: locus YAL030W, strain snc1, hits give low values 1.09 [resistant] | locus YCR088W, strain abp1, hits give low values 1.11 [resistant] | locus YDL040C, strain nat1, hits give low values 1.08 [resistant] | locus YDR001C, strain nth1, hits give low values 1.1 [resistant] | locus YDR069C, strain doa4, hits give low values 1.12 [resistant] | locus YDR137W, strain rgp1, hits give low values 1.16 [resistant] | locus YDR195W, strain ref2 1.28 [resistant] | locus YDR297W, strain sur2, hits give low values 1.08 [resistant] | locus YDR334W, strain swr1, hits give low values 1.11 [resistant] | locus YEL061C, strain CIN8 (second series), hits give low values 1.09 [resistant] | locus YER016W, strain bim1, hits give low values 1.09 [resistant] | locus YER111C, strain swi4, hits give low values 1.09 [resistant] | locus YER155C, strain BEM2 (second series), hits give low values 1.17 [resistant] | locus YGL227W, strain vid30, hits give low values 1.1 [resistant] | locus YHR013C, strain ard1, hits give low values 1.18 [resistant] | locus YJL095W, strain BCK1 (second series), hits give low values 1.09 [resistant] | locus YJL115W, strain asf1, hits give low values 1.11 [resistant] | locus YJL129C, strain trk1, hits give low values 1.15 [resistant] | locus YJL154C, strain vps35, hits give low values 1.09 [resistant] | locus YJL187C, strain SWE1, hits give low values 1.08 [resistant] | locus YKR026C, strain gcn3, hits give low values 1.1 [resistant] | locus YKR091W, strain srl3, hits give low values 1.08 [resistant] | locus YLL026W, hits give low values 1.08 [resistant] | locus YLL041C, strain sdh2, hits give low values 1.08 [resistant] | locus YMR125W, strain sto1, hits give low values 1.13 [resistant] | locus YMR129W, hits give low values 1.08 [resistant] | locus YMR231W, strain pep5, hits give low values 1.08 [resistant] | locus YNL071W, strain lat1, hits give low values 1.09 [resistant] | locus YNR049C, strain mso1, hits give low values 1.09 [resistant] | locus YOR265W, strain rbl2, hits give low values 1.09 [resistant] | locus YPL106C, strain sse1, hits give low values 1.16 [resistant] | locus YPL240C, strain hsp82, hits give low values 1.09 [resistant]
inactive: locus YAL021C, strain ccr4, hits give low values 1.07 | locus YAL026C, strain drs2, hits give low values 1.02 | locus YBL061C, strain skt5, hits give low values 1.08 | locus YBR009C, strain hhf1, hits give low values 1.02 | locus YBR023C, strain chs3, hits give low values 1.07 | locus YBR171W, strain sec66, hits give low values 1.09 | locus YBR231C, strain swc5, hits give low values 1.08 | locus YBR279W, strain paf1, hits give low values 1.06 | locus YCL011C, strain gbp2, hits give low values 1.05 | locus YCL016C, strain dcc1, hits give low values 1.03 | locus YCL061C, strain MRC1, hits give low values 1.03 | locus YCL069W, strain vba3, hits give low values 1.07 | locus YDL005C, strain med2, hits give low values 1.08 | locus YDR159W, strain sac3, hits give low values 1.09 | locus YDR335W, strain msn5, hits give low values 1.02 | locus YDR392W, strain spt3, hits give low values 1.11 | locus YEL003W, strain gim4, hits give low values 1.03 | locus YEL037C, strain rad23, hits give low values 1.07 | locus YER015W, strain faa2, hits give low values 1.02 | locus YFR010W, strain ubp6, hits give low values 1.1 | locus YGL167C, strain pmr1, hits give low values 1.08 | locus YGL173C, strain kem1, hits give low values 1.02 | locus YGL240W, strain doc1, hits give low values 1.03 | locus YGL253W, strain hxk2, hits give low values 1.02 | locus YHR027C, strain rpn1, hits give low values 1.05 | locus YHR030C, strain SLT2, hits give low values 0.992 | locus YHR079C, strain IRE1, hits give low values 0.998 | locus YHR142W, strain chs7, hits give low values 1.08 | locus YJL092W, strain hpr5, hits give low values 1.07 | locus YJL095W, strain BCK1, hits give low values 0.957 | locus YJL164C, strain tpk1, hits give low values 1.05 | locus YJL166W, strain qcr8, hits give low values 1.01 | locus YJR066W, strain TOR1, hits give low values 0.957 | locus YKL160W, strain elf1, hits give low values 1.06 | locus YLL001W, strain dnm1, hits give low values 1.06 | locus YLR027C, strain aat2, hits give low values 1.07 | locus YLR113W, strain HOG1, hits give low values 0.999 | locus YLR221C, strain rsa3, hits give low values 1.01 | locus YLR258W, strain gsy2, hits give low values 1.07 | locus YLR262C, strain YPT6 (second series), hits give low values 1.09 | locus YLR320W, strain mms22, hits give low values 1.06 | locus YLR342W, strain FKS1, hits give low values 1.04 | locus YLR357W, strain rsc2, hits give low values 1.08 | locus YLR370C, strain arc18, hits give low values 1.04 | locus YLR384C, strain iki3, hits give low values 1.08 | locus YML120C, strain ndi1, hits give low values 1.03 | locus YMR058W, strain fet3, hits give low values 0.967 | locus YMR205C, strain PFK2, hits give low values 1.11 | locus YNL183C, strain NPR1, hits give low values 0.862 | locus YNL209W, strain ssb2, hits give low values 1.04 | locus YNL248C, strain rpa49, hits give low values 1.03 | locus YNL322C, strain KRE1 (second series), hits give low values 1.08 | locus YOR001W, strain rrp6, hits give low values 1.05 | locus YOR070C, strain gyp1, hits give low values 1.05 | locus YOR080W, strain dia2, hits give low values 1.06 | locus YOR083W, strain WHI5, hits give low values 0.992 | locus YOR106W, strain vam3, hits give low values 0.999 | locus YOR231W, strain MKK1, hits give low values 1.01 | locus YOR270C, strain vph1, hits give low values 1.15 | locus YOR290C, strain snf2, hits give low values 1.06 | locus YPL051W, strain arl3, hits give low values 1.07 | locus YPL078C, strain atp4, hits give low values 1.03 | locus YPL256C, strain CLN2, hits give low values 1.05

Cc1nc2sccn2c(=O)c1CCN1CCC(=C(c2ccccc2)c2ccc(F)cc2)CC1
inactive: locus YAL013W, strain DEP1, hits give low values 0.965 | locus YAL040C, strain CLN3, hits give low values 0.99 | locus YCL061C, strain MRC1 (second series), hits give low values 0.993 | locus YDR150W, strain NUM1, hits give low values 0.995 | locus YDR363W, strain ESC2, hits give low values 0.985 | locus YJR075W, strain HOC1, hits give low values 1.01 | locus YMR263W, strain SAP30, hits give low values 0.992 | locus YNL175C, strain NOP13, hits give low values 1.04 | locus YNL197C, strain WHI3, hits give low values 1.05 | locus YNL224C, strain SQS1, hits give low values 1.02 | locus YNL322C, strain KRE1, hits give low values 0.956 | locus YPL241C, strain CIN2, hits give low values 0.992
